Columns and labels:
Assay in all cases: log2 ratio of Biotin-Ahx-Ub-VS probe labelling (fragment/DMSO); higher = less target engagement (more negative = stronger competition), active = hit call of the paper (q ≤ 0.05, log2 ratio ≤ -1)
Conditions in all cases: compound concentration: 200 uM; treatment time: 3 h
[1] = target: USP34 (UniProt Q70CQ2)
Procedure, shortened: (§1)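 HEK293T lysate (495 µg per sample, in Tris/CHAPS/IGEPAL buffer with protease inhibitors) was exposed in triplicate for 3 h to fragment at 200 µM or to vehicle, then to Biotin-Ahx-Ub-VS at 0.5 µM final for 1 h. Labelled DUBs were enriched on NeutrAvidin, digested with LysC and trypsin, and analysed by diaPASEF LC-MS/MS. Spectronaut label-free quantities were normalised to the global median, and values are average log2 ratios of fragment over vehicle from an unpaired t-test. Only proteins with ≥2 unique peptides were used.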

[2] = target: T1, USP36 (UniProt Q9P275)
T1 sequence (whole entry): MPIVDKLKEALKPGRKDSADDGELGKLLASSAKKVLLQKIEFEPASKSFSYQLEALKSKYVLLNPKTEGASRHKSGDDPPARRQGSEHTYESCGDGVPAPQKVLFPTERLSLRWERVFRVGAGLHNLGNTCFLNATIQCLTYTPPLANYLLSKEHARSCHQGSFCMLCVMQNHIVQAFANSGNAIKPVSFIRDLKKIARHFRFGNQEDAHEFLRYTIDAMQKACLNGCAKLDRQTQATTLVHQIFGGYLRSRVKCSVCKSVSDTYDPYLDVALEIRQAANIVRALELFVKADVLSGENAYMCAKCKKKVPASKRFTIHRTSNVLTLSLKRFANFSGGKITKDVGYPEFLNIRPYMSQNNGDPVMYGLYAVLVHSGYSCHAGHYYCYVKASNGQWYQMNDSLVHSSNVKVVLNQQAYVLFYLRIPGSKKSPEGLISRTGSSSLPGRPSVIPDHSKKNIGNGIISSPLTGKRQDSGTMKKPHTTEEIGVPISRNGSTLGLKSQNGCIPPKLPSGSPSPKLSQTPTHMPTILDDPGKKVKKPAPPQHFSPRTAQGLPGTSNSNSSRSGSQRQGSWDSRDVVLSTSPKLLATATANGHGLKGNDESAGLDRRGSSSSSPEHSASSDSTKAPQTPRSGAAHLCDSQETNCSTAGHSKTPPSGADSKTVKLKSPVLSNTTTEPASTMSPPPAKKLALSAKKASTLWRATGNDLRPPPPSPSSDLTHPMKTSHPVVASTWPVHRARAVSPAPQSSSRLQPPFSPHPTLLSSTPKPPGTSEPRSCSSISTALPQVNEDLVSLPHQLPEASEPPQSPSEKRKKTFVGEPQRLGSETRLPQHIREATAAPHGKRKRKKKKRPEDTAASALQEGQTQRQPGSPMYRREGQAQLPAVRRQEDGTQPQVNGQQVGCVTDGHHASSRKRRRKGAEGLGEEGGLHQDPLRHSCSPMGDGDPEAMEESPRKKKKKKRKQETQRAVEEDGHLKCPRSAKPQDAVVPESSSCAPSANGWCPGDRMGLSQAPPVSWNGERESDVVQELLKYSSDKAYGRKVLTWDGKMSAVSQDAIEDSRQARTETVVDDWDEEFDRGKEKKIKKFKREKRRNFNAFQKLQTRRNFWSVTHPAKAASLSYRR
Procedure, shortened: as §1

[3] = target: T2, USP38 (UniProt Q8NB14)
T2 sequence (whole entry): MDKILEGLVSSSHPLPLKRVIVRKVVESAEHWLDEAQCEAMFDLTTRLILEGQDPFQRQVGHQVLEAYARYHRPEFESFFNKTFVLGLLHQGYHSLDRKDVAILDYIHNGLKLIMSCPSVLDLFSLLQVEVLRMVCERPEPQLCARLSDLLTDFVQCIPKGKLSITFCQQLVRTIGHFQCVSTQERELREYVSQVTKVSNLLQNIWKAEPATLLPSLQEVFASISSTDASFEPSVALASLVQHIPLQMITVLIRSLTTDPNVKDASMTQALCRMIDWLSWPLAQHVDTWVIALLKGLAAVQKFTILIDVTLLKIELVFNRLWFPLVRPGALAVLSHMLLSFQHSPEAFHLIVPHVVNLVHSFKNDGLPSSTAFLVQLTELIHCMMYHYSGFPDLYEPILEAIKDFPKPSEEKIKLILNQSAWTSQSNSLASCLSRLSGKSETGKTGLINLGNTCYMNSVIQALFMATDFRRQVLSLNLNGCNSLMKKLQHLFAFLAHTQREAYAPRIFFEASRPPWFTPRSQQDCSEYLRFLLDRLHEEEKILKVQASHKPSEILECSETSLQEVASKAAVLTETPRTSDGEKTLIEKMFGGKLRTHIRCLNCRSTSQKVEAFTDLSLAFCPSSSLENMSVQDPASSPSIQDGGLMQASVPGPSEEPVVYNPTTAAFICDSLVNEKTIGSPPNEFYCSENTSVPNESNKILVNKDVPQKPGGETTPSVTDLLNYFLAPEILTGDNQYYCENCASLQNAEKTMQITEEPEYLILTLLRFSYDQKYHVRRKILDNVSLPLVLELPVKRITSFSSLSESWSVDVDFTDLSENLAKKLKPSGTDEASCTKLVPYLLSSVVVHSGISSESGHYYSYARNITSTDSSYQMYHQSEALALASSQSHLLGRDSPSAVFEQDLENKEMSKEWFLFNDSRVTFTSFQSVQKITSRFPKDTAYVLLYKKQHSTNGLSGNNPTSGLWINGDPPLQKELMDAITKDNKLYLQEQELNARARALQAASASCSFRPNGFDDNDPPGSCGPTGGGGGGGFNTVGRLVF
Procedure, shortened: as §1

[4] = target: T3, USP39 (UniProt Q53GS9)
T3 sequence (whole entry): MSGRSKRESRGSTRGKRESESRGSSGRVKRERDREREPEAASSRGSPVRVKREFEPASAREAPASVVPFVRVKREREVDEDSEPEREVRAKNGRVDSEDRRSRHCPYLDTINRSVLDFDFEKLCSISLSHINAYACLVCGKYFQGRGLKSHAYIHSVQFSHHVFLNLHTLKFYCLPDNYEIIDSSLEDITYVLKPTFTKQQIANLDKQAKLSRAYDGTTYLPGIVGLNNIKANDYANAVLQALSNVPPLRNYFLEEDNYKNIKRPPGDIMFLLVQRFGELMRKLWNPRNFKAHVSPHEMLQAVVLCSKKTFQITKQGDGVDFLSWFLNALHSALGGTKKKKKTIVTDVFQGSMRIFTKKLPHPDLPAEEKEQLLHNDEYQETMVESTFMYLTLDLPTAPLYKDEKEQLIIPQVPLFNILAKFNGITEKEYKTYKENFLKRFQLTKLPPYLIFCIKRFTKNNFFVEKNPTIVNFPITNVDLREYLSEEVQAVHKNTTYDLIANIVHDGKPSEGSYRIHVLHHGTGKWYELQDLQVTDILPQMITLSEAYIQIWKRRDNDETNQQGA
Procedure, shortened: as §1

[5] = target: T4, USP4 (UniProt Q13107)
T4 sequence (whole entry): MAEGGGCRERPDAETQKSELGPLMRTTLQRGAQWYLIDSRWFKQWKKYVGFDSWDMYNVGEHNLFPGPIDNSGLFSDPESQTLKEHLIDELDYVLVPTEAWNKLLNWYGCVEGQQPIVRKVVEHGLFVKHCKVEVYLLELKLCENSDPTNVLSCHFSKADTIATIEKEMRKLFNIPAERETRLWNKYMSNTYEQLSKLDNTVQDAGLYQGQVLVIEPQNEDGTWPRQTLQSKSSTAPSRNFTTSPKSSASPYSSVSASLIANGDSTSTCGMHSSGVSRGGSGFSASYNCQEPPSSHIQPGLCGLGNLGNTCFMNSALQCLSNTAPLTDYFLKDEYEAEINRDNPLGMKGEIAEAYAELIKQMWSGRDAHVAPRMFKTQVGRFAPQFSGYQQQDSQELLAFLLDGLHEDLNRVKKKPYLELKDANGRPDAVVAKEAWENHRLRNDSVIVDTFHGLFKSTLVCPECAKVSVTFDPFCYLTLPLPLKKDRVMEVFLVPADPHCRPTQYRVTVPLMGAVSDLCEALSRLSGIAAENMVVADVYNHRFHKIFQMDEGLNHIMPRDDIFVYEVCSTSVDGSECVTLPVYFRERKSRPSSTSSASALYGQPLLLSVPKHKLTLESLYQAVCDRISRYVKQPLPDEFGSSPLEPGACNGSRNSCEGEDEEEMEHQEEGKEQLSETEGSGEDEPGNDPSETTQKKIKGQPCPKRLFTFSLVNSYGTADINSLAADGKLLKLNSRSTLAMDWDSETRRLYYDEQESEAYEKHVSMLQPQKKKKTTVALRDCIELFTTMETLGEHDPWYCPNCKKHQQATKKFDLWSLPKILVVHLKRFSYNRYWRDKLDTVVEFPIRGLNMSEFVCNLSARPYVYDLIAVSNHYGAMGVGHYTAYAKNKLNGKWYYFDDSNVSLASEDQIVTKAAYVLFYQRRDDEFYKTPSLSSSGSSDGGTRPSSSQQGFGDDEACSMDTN
Procedure, shortened: as §1

Measured: log2 ratio of Biotin-Ahx-Ub-VS probe labelling

Sequence of USP34 (Q70CQ2 whole entry, the tested form may be a part): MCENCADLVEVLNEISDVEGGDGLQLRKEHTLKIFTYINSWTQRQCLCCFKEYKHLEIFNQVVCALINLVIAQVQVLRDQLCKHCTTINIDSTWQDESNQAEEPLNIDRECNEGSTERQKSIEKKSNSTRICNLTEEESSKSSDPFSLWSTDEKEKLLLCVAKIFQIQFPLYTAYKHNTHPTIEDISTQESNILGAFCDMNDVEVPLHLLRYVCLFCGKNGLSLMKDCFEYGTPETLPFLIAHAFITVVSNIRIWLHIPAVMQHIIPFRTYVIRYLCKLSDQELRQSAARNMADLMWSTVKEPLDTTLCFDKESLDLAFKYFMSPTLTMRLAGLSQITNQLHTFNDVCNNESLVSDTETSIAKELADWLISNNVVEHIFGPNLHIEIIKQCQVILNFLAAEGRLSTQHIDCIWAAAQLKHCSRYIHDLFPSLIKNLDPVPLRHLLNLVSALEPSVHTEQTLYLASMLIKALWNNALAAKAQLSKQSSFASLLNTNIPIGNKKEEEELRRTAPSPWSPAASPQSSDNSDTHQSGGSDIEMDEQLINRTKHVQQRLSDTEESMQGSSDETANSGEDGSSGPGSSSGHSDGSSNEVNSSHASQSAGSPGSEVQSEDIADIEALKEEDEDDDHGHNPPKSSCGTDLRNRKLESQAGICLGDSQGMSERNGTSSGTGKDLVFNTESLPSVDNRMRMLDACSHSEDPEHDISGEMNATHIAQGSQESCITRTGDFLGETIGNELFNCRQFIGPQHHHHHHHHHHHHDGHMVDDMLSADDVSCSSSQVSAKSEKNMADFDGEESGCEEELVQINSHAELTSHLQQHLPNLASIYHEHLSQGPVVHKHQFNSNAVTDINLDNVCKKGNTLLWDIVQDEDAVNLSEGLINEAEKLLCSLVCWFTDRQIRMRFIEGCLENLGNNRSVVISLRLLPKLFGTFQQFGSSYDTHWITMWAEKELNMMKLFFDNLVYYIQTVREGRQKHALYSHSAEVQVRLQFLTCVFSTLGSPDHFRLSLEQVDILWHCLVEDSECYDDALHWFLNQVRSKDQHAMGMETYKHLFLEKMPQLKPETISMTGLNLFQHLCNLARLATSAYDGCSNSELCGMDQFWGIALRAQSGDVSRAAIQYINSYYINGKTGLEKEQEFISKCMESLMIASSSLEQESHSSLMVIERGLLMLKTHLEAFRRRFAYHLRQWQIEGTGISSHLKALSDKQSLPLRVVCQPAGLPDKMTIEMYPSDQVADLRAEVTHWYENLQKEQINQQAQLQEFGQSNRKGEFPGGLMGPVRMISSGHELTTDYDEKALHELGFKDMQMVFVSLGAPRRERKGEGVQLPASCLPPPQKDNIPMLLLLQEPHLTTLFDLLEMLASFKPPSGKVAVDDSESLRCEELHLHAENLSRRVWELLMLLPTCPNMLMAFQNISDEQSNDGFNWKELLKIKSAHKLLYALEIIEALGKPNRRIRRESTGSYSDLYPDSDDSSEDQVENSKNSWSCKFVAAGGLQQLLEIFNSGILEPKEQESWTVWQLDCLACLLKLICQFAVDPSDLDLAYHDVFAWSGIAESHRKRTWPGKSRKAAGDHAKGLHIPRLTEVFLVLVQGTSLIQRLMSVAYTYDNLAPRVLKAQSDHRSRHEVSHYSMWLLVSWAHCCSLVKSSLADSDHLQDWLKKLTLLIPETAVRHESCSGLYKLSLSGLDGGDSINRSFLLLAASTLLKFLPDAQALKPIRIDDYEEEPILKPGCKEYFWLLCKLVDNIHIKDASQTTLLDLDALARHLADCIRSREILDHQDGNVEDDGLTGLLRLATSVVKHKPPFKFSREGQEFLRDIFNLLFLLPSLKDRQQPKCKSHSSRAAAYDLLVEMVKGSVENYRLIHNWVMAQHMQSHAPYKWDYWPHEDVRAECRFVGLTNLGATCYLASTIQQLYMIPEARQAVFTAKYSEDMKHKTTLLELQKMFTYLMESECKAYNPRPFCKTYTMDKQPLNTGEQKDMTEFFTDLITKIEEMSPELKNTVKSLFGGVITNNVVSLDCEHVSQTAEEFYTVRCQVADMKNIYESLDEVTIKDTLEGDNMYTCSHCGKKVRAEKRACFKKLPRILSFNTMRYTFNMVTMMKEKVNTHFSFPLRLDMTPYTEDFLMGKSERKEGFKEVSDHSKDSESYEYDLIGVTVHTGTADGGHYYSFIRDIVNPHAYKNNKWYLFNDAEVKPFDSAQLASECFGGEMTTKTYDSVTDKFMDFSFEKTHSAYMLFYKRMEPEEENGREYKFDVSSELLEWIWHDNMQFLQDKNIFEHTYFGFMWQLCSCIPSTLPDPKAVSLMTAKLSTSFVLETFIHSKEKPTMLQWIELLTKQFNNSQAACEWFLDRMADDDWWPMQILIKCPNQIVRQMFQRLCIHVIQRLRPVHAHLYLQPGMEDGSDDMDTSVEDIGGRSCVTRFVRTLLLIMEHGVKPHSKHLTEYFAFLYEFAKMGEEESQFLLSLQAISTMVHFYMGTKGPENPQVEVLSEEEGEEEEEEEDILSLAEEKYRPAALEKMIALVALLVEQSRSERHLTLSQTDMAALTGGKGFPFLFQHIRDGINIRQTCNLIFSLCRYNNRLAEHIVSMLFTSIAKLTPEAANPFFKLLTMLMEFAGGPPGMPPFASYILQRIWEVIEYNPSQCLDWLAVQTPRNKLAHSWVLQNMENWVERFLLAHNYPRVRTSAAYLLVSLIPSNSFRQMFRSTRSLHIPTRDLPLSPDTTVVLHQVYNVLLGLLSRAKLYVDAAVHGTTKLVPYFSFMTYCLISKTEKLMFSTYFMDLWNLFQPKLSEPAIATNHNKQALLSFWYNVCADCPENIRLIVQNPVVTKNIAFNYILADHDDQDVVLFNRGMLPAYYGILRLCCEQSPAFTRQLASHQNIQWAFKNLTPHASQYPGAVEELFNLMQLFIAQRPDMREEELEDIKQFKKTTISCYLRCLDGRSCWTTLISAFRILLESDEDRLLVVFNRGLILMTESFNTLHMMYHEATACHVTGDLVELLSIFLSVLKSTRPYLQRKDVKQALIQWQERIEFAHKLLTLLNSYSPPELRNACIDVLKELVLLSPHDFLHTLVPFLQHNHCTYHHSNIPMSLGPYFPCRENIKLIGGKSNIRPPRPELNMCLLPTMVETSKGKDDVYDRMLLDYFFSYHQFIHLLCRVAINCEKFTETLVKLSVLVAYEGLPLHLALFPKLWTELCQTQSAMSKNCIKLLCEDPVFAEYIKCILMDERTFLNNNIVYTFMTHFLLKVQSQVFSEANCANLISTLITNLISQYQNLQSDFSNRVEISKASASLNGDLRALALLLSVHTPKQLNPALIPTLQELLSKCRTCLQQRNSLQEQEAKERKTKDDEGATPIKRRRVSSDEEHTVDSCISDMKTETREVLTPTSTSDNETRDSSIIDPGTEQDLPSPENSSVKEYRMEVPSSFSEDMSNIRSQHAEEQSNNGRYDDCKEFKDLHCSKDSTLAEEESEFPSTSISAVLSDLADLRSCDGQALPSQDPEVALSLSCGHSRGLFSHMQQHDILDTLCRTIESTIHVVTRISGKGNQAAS

CCN1C(=O)C2CN(C(=O)CCl)CCN2C1=O (stereo not given)
inactive: [1] 0.053 | [2] -0.271 | [3] -0.0595 | [4] -0.0577 | [5] 0.0781
